According to PubChem BioAssay AID1159580 (chemical genetic matrix, 2015):
Values joined by “and” are separate entries in the source; they are usually repeats but may differ in a detail not shown here. Equal entries are not always repeated. About 2,000 (36%) of roughly 5,500 compounds were called active. Another 18% or so got no clear call; they are omitted. Cut-off read from the data, not from the text of the source: active = normalized growth mostly below about 0.91 (no sharp cut-off); inconclusive = no clear call, values can overlap the other calls; inactive = mostly above about 0.92. The list shows a part of the results.

Assay: chemical genetic growth profiling, strain panel (AID 1159580);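 note: tested at 20 µM; growth read once vehicle control cultures reached saturation at 30 °C; 1 = growth at the plate median or of vehicle wells; lower values mean less growth of the strain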
Settings: S. cerevisiae deletion strains, growth OD

Measured: normalized growth

COc1ccc(C(=O)c2ccccc2O)c(O)c1
inactive: locus YAL013W, strain DEP1, stronger effect = lower value 0.91 | locus YAL021C, strain ccr4, stronger effect = lower value 0.992 | locus YBR229C, strain ROT2, stronger effect = lower value 0.95 | locus YCL029C, strain bik1, stronger effect = lower value 0.929 | locus YDL005C, strain med2, stronger effect = lower value 0.918 | locus YDL035C, strain GPR1, stronger effect = lower value 0.962 | locus YDL074C, strain BRE1, stronger effect = lower value 0.845 | locus YDL101C, strain DUN1, stronger effect = lower value 0.944 | locus YDL134C, strain PPH21, stronger effect = lower value 0.933 | locus YDL185W, strain tfp1, stronger effect = lower value 0.921 | locus YDR069C, strain doa4, stronger effect = lower value 0.912 | locus YDR101C, strain arx1, stronger effect = lower value 0.949 | locus YDR150W, strain NUM1, stronger effect = lower value 0.961 | locus YDR162C, strain NBP2, stronger effect = lower value 0.926 | locus YEL061C, strain CIN8, stronger effect = lower value 0.952 | locus YER110C, stronger effect = lower value 0.913 | locus YER155C, strain BEM2, stronger effect = lower value 0.949 | locus YER167W, strain BCK2, stronger effect = lower value 0.951 | locus YFR010W, strain ubp6, stronger effect = lower value 0.902 | locus YGL078C, strain dbp3, stronger effect = lower value 0.947 | locus YGL086W, strain mad1, stronger effect = lower value 0.932 | locus YGR078C, strain PAC10, stronger effect = lower value 0.903 | locus YGR229C, strain SMI1, stronger effect = lower value 0.894 | locus YHR030C, strain SLT2, stronger effect = lower value 0.922 and 0.947 | locus YHR079C, strain IRE1 (second series), stronger effect = lower value 0.932 | locus YHR079C, strain IRE1, stronger effect = lower value 0.957 | locus YHR094C, strain hxt1, stronger effect = lower value 0.933 | locus YHR129C, strain ARP1, stronger effect = lower value 0.949 | locus YHR200W, strain rpn10, stronger effect = lower value 0.937 | locus YIL066C, strain RNR3, stronger effect = lower value 0.946 | locus YIL073C, strain SPO22, stronger effect = lower value 0.84 | locus YIL125W, strain kgd1, stronger effect = lower value 0.943 | locus YJL115W, strain asf1, stronger effect = lower value 0.91 | locus YJL134W, strain LCB3, stronger effect = lower value 0.953 | locus YJL168C, strain set2, stronger effect = lower value 0.938 | locus YJL187C, strain SWE1 (second series), stronger effect = lower value 0.896 | locus YJR043C, strain POL32, stronger effect = lower value 0.976
active: locus YAL026C, strain drs2, stronger effect = lower value 0.815 | locus YAL030W, strain snc1, stronger effect = lower value 0.894 | locus YBL061C, strain skt5, stronger effect = lower value 0.818 | locus YBR009C, strain hhf1, stronger effect = lower value 0.806 | locus YBR021W, strain FUR4, stronger effect = lower value 0.817 | locus YBR023C, strain chs3, stronger effect = lower value 0.867 | locus YBR171W, strain sec66, stronger effect = lower value 0.823 | locus YBR231C, strain swc5, stronger effect = lower value 0.887 | locus YBR279W, strain paf1, stronger effect = lower value 0.902 | locus YCL011C, strain gbp2, stronger effect = lower value 0.876 | locus YCL016C, strain dcc1, stronger effect = lower value 0.905 | locus YCL061C, strain MRC1, stronger effect = lower value 0.888 | locus YCL069W, strain vba3, stronger effect = lower value 0.869 | locus YCR088W, strain abp1, stronger effect = lower value 0.888 | locus YDL040C, strain nat1, stronger effect = lower value 0.893 | locus YDL192W, strain arf1, stronger effect = lower value 0.915 | locus YDR001C, strain nth1, stronger effect = lower value 0.888 | locus YDR137W, strain rgp1, stronger effect = lower value 0.43 | locus YDR159W, strain sac3, stronger effect = lower value 0.757 | locus YDR195W, strain ref2 1.2 [resistant] | locus YDR297W, strain sur2, stronger effect = lower value 0.878 | locus YDR318W, strain mcm21, stronger effect = lower value 0.91 | locus YDR334W, strain swr1, stronger effect = lower value 0.89 | locus YDR335W, strain msn5, stronger effect = lower value 0.889 | locus YDR388W, stronger effect = lower value 0.92 | locus YDR392W, strain spt3, stronger effect = lower value 0.417 | locus YDR502C, strain sam2, stronger effect = lower value 0.871 | locus YEL003W, strain gim4, stronger effect = lower value 0.83 | locus YEL037C, strain rad23, stronger effect = lower value 0.874 | locus YEL061C, strain CIN8 (second series), stronger effect = lower value 0.874 | locus YER015W, strain faa2, stronger effect = lower value 0.876 | locus YER016W, strain bim1, stronger effect = lower value 0.883 | locus YER111C, strain swi4, stronger effect = lower value 0.885 | locus YER155C, strain BEM2 (second series), stronger effect = lower value 0.444 | locus YGL167C, strain pmr1, stronger effect = lower value 0.843 | locus YGL173C, strain kem1, stronger effect = lower value 0.817 | locus YGL227W, strain vid30, stronger effect = lower value 0.879 | locus YGL240W, strain doc1, stronger effect = lower value 0.734 | locus YGL248W, strain PDE1, stronger effect = lower value 0.876 | locus YGL253W, strain hxk2, stronger effect = lower value 0.799 | locus YGR135W, strain pre9, stronger effect = lower value 0.822 | locus YGR252W, strain gcn5, stronger effect = lower value 0.751 | locus YHR013C, strain ard1, stronger effect = lower value 0.725 | locus YHR027C, strain rpn1, stronger effect = lower value 0.883 | locus YHR142W, strain chs7, stronger effect = lower value 0.722 | locus YIR030C, strain dcg1, stronger effect = lower value 0.918 | locus YJL092W, strain hpr5, stronger effect = lower value 0.876 | locus YJL095W, strain BCK1 (second series), stronger effect = lower value 0.727 | locus YJL129C, strain trk1, stronger effect = lower value 0.8 | locus YJL154C, strain vps35, stronger effect = lower value 0.884 | locus YJL164C, strain tpk1, stronger effect = lower value 0.798 | locus YJL166W, strain qcr8, stronger effect = lower value 0.881 | locus YJL187C, strain SWE1, stronger effect = lower value 0.88
0.676 (active) and 0.932 (inactive): locus YJL095W, strain BCK1, stronger effect = lower value
